The values that follow come from PubChem BioAssay (NCATS).

SMILES strings stand for the structures. Inconclusive results are not listed. Where a call stands in place of a potency, no number is given. Calls of active or inactive are those of the source. The call rests on the fitted dose curve; in most records, active means well fitted cell-killing curve with a large enough effect; inconclusive means small, poorly fitted or top-dose-only effect, or effect the other way; inactive means no such curve, though single readings can be large or run the other way.
Potency means the concentration at half of the fitted maximal effect.

This assay can be described thus: Quantitative High-Throughput drug screen in 47 multiple myeloma cell lines against the NCATS MIPE library collection: FR4_PLB cell viability assay (AID 1918924; further: nearly all actives have a fitted effect of over 35% in size). To be noted: FR4_PLB myeloma cells viability, CellTiter-Glo ATP, 48 h; series mostly up to 45.8 µM. From the text: PI: Beverly A. Mock Ph.D.
Laboratory of Cancer Biology and Genetics,
Center for Cancer Research, National Cancer Institute,
National Institute of Health, Bethesda, Maryland
Drug resistance and disease progression are common in multiple myeloma (MM) patients, underscoring the need for new therapeutic combinations. […] We hypothesized that effective combinations would reduce MYC expression and enhance p16 activity. […] These preclinical data identify potentially useful drug combinations for evaluation in drug-resistant MM and reveal potential mechanisms of combined drug sensitivity.
Described herein is the primary MIPE qHTS used to cherrypick compounds. Validated compounds were then further tested for potential synergistic activiy.
[1] Peat TJ, Gaikwad SM, Dubois W, Gyabaah-Kessie N, Zhang S, Gorjifard S, Phyo Z, Andres M, Hughitt VK, Simpson RM, Miller MA, Girvin AT, Taylor A, Williams D, D'Antonio N, Zhang Y, Rajagopalan A, Flietner E, Wilson K, Zhang X, Shinn P, Klumpp-Thomas C, McKnight C, Itkin Z, Chen L, Kazandijian D, Zhang J, Michalowski AM, Simmons JK, Keats J, Thomas CJ, Mock BA. Drug combinations identified by high-throughput screening promote cell cycle transition and upregulate Smad pathways in myeloma. Cancer Lett. 2023 Aug 1;568:216284. doi: 10.1016/j.canlet.2023.216284. Epub 2023 Jun 24. PMID: 37356470; PMCID: PMC10408729.
SEQUENCE No. (e.g., 1, 2, 3, etc.); […] (e.g., Cells, Incubation, Reagent, etc.); VALUE and DESCRIPTION.
1; Cells; 5 uL; white, solid bottom 1536-well Greiner assay plate.
2; Compounds; 23 nL; Kalypsis pin tool (Wako USA) equipped with a 1536-well pin head to transfer to the assay plates.
3; Incubation; 48 hours; 37C incubation.
4; Reagent;5uL; CellTiter Glo (Promega).
5; Detector; 425V; Luminescence; Viewlux PerkinElmer.
NOTES (numbers refer to Sequence numbers above)
1. The cell-based screening methods employed in this study were like those previously published. Briefly, the corresponding myeloma cell lines were screened in 1,536-well plates with 500 cells, 5-uL per well for inhibition of cell viability (assessed by measuring ATP levels with CellTiterGlo).
2. NCATS MIPE 4.0 library of approved and investigational drugs were added using the Kalypsis pin tool. Wells treated with DMSO only for 100% viability and media only wells for 0% viability were used as controls.
3. The assay plates were covered and incubated for 48 hours in a 37C, 5% CO2 incubator with controlled humidity.
4. After 48 hours, CellTilter-GloTM luminescent substrate mix (Promega) reagent was added to the assay plate and plates we incubated for 5 min at room temperature.
5. Signal was measured as median relative luminescence units on a ViewLux (PerkinElmer) multiplate reader.
[1] Heske CM, Davis MI, Baumgart JT, Wilson K, Gormally MV, Chen L, Zhang X, Ceribelli M, Duveau DY, Guha R, Ferrer M, Arnaldez FI, Ji J, Tran HL, Zhang Y, Mendoza A, Helman LJ, Thomas CJ. Matrix Screen Identifies Synergistic Combination of PARP Inhibitors and Nicotinamide Phosphoribosyltransferase (NAMPT) Inhibitors in Ewing Sarcoma. Clin Cancer Res. 2017 Dec 1;23(23):7301-7311. doi: 10.1158/1078-0432.CCR-17-1121. Epub 2017 Sep 12. PMID: 28899971; PMCID: PMC6636827.
On the technique in general: Cellular ATP, detected with luciferase, serves as a proxy for viable cell number.
On to `O=C(Nc1ccc([N+](=O)[O-])cc1Cl)c1cc(Cl)ccc1O`, for which the Potency was 2.09 µM (active).
For `CNCCCC12CCC(c3ccccc31)c1ccccc12` the value was 20.9 µM (active); for `COc1ccccc1N1CCN(CC(O)COc2cccc3ccccc23)CC1` (stereo not given), “inactive”; for `CC(C)C(=O)Nc1ccc([N+](=O)[O-])c(C(F)(F)F)c1`, “inactive”.
With `CCOC(=O)C(C)(C)Oc1ccc(Cl)cc1`, the Potency entry is “inactive”.
For `CN1CCC(=C2c3ccccc3CC(=O)c3sccc32)CC1` the value was “inactive”; for `Cn1ccc2cc3c(cc21)CCN3C(=O)Nc1cccnc1`, “inactive”; for `CC(C)NCC(O)COc1ccc(CCOCC2CC2)cc1` (stereo not given), “inactive”.
For `CN(C)c1nc(N(C)C)nc(N(C)C)n1` the value was “inactive”; for `NCCS(=O)(=O)O`, “inactive”.
For `CN(C)CCOC(c1ccccc1)c1ccccc1` the value was “inactive”; for `COc1ccc2c(c1)c(CC(=O)O)c(C)n2C(=O)c1ccc(Cl)cc1`, “inactive”; for `NC(=O)NO`, 3.32 µM (active).
As to `Cc1ccc(-c2cc(C(F)(F)F)nn2-c2ccc(S(N)(=O)=O)cc2)cc1`, the Potency entry was “inactive”.
Take `CC(CCc1ccc(O)cc1)NCCc1ccc(O)c(O)c1` (stereo not given): the Potency was 23.5 µM (active).
`CC1COc2c(N3CCN(C)CC3)c(F)cc3c(=O)c(C(=O)O)cn1c23` (stereo not given): the Potency result was “inactive”.
For `CC(C(=O)O)c1cccc(C(=O)c2ccccc2)c1` (stereo not given) the value was “inactive”; for `CCCNCC(O)COc1ccccc1C(=O)CCc1ccccc1` (stereo not given), “inactive”.
For `CC[C@@]1(O)C(=O)OCc2c1cc1n(c2=O)Cc2cc3c(CN(C)C)c(O)ccc3nc2-1` the value was 2.64 µM (active); for `Cc1cc(C(C)(C)C)cc(C)c1CC1=NCCN1`, “inactive”.
With `O=C(CCCN1CCC(O)(c2ccc(Cl)cc2)CC1)c1ccc(F)cc1` the entry was “inactive”; with `CN(C)C(=N)N=C(N)N`, “inactive”.
For the compound `CN(C)C(=O)C(CCN1CCC(O)(c2ccc(Cl)cc2)CC1)(c1ccccc1)c1ccccc1`, the Potency was 20.9 µM (active).
Regarding `Clc1ccc2c(c1)C(N1CCNCC1)=Nc1ccccc1O2`, the Potency result is “inactive”.
As for `CCCCc1oc2ccccc2c1C(=O)c1cc(I)c(OCCN(CC)CC)c(I)c1`, the Potency is 26.4 µM (active).
With `COc1ccc(C2CNC(=O)C2)cc1OC1CCCC1` (stereo not given) the entry was “inactive”; with `C[C@](N)(Cc1ccc(O)c(O)c1)C(=O)O`, “inactive”; with `CCN1CCCC1CNC(=O)c1cc(S(=O)(=O)CC)c(N)cc1OC` (stereo not given), “inactive”.
`CCC1(c2ccccc2)C(=O)NCNC1=O`: the Potency result was “inactive”.
For `NC12CC3CC(CC(C3)C1)C2` the value was “inactive”.
`CS(=O)(=O)Nc1ccc([N+](=O)[O-])cc1Oc1ccccc1`: the Potency entry was “inactive”.
With `Clc1ccc2nsnc2c1NC1=NCCN1`, the Potency result was “inactive”.
Take `CCOC(=O)Nc1ccc(NCc2ccc(F)cc2)nc1N`: the Potency entry is “inactive”.
As for `Nc1nnc(-c2cccc(Cl)c2Cl)c(N)n1`, the Potency result is “inactive”.
For `Nc1c2c(nc3ccccc13)CCCC2`, the Potency entry is “inactive”.
For `COc1ccccc1OCC(O)CN1CCN(CC(=O)Nc2c(C)cccc2C)CC1` (stereo not given) the value was “inactive”; for `Cc1ccc(C(=O)Nc2ccc(S(=O)(=O)O)c3cc(S(=O)(=O)O)cc(S(=O)(=O)O)c23)cc1NC(=O)c1cccc(NC(=O)Nc2cccc(C(=O)Nc3cc(C(=O)Nc4ccc(S(=O)(=O)O)c5cc(S(=O)(=O)O)cc(S(=O)(=O)O)c45)ccc3C)c2)c1`, “inactive”; for `CN1CCN(C2=Nc3cc(Cl)ccc3Nc3ccccc32)CC1`, “inactive”.
With `OCCN1CCN(CCCN2c3ccccc3Sc3ccc(C(F)(F)F)cc32)CC1` the figure was 23.5 µM (active); with `CC(C)(Oc1ccc(C2CC2(Cl)Cl)cc1)C(=O)O` (stereo not given), “inactive”.
